High-throughput results from PubChem BioAssay.
KCNH2 3.1 block: inhibitors of human KCNH2 3.1 potassium channel isoform; AID 720553; U2OS KCNH2 3.1, thallium flux FluxOr; hits give low values; 340,000 compounds, 0.95% hits; activity change, % (tested at about 1.8 µM);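 active = maximum activity change below -70%; inconclusive = maximum activity change from -70% to -50%; inactive = maximum activity change above -50%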;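 also: thallium influx rate constant from kinetic fluorescence after stimulation buffer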
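Thallium flux read-out: FluxOr dye with Red40 quencher in HBSS/HEPES, 45 min at RT. Rate constants from kinetic reads were normalized to positive and negative DMSO controls. Cells: U2OS virally expressing the 3.1 isoform.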
EPAC1 ag: agonists of human EPAC1 | O95398 | EPAC1 agonist qHTS, biochemical assay; response scale: 100% = response to 6.5 mM cAMP | Potency, µM (doses to about 154 µM), most hits filed as activators | 360,000 compounds, 0.073% hits | AID 720707; also: nearly all actives have a fitted effect of over 60% in size
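Nucleotide exchange by EPAC1 (100 nM) on Rap1B–BODIPY-GDP (250 nM) in the presence of 50 uM GDP is tracked fluorescently at 480/540 nm over 30 min. Signals are normalized to a 6.5 mM cAMP control.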
EPAC2 ag: agonists of human EPAC2 (RAPGEF4). Q8WZA2. EPAC2 activation, biochemical qHTS; response scale: 100% = 6.5 mM cAMP response. Potency, µM (highest dose often 154 µM), actives largely listed as activators. 360,000 compounds, 0.079% hits. AID 720711; also: nearly all actives have a fitted effect of over 50% in size
Target sequence (Q8WZA2 whole entry, looked up): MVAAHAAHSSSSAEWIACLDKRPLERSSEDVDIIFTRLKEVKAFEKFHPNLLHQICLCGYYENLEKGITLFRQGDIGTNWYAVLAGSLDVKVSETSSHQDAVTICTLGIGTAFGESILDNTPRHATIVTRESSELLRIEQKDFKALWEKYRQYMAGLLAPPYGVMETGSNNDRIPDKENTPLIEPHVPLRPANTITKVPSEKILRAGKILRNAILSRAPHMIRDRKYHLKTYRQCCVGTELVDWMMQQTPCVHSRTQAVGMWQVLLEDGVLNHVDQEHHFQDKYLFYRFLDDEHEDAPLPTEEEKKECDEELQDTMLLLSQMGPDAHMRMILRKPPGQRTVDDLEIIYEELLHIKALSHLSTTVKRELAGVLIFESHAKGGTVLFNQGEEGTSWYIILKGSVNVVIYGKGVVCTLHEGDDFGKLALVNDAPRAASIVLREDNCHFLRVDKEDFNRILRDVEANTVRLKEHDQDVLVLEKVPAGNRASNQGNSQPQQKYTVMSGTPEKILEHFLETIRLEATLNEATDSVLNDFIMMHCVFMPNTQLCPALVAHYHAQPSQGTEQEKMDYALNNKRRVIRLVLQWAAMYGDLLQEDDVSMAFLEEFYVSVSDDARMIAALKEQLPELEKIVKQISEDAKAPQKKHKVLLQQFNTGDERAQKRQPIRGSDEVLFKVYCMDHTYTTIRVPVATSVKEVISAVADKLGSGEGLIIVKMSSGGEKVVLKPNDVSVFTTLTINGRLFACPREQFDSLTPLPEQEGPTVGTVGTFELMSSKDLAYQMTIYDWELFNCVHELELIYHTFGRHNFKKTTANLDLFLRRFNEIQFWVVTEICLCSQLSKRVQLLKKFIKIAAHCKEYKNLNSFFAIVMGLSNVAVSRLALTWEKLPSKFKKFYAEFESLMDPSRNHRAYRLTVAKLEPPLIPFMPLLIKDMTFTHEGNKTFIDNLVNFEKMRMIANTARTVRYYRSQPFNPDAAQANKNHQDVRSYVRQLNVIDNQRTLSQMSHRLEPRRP
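Compounds were added across a concentration range to EPAC2 (100 nM), RAP1B-BODIPY-GDP (250 nM) and GDP (50 uM). After 5 min at room temperature, fluorescence was recorded at 5-min intervals for 30 min.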
hERG WT inh: blocks the wildtype human KCNH2 potassium channel; Q12809; U2OS, BacMam KCNH2, thallium flux FluxOr; hits give low values; activity change, % at 1.84 µM; 340,000 compounds, 0.37% hits;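 active = maximum activity change below -70%; inconclusive = maximum activity change between -70% and -50%; inactive = maximum activity change above -50%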
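U2OS cells were transduced with wild-type KCNH2 virus (2.03 x 10^8 / mL) for 4 h at room temperature, then cultured overnight at 37 C. Thallium flux was read with FluxOr dye. Rate constants were normalized to DMSO controls.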
EPAC1 antag: blocks human EPAC1 exchange factor | EPAC1 GEF assay, Rap1b-BODIPY-GDP exchange fluorescence | Potency, µM (titrated, usually from 115 µM), hits mostly inhibitors | 360,000 compounds, 0.14% hits | AID 720709; also: nearly all actives have a fitted effect of over 50% in size
EPAC2 antag: blocks human EPAC2 exchange factor; Q8WZA2; EPAC2 GEF exchange of Rap1B-BODIPY-GDP, fluorescence; Potency, µM (series often up to 114 µM), most hits filed as inhibitors; 360,000 compounds, 0.18% hits; also: nearly all actives have a fitted effect of over 45% in size
A number is an active result; n = inactive; u = inconclusive; x = no result shown; [ ] = another dose, or the depositor's remark. Hits are enriched below; roughly 1.4% of the tested compounds scored in any of these assays. Unless noted, calls follow the shape of the dose curve; as a rule, active = well fitted curve in the direction sought with a large enough effect; inconclusive = small, poorly fitted or top-dose-only effect, or another doubt; inactive = no such curve, though single readings can be large; an effect the other way counts as inactive or inconclusive.

SMILES	KCNH2 3.1 block	EPAC1 ag	EPAC2 ag	hERG WT inh	EPAC1 antag	EPAC2 antag
CCc1ccc(NC(=O)C(=O)NCCN2CCN(C(=O)c3ccc(OC)cc3)CC2)cc1	-97	n	n	n	n	n
CCc1ccccc1NC(=O)CNC(=O)CCc1nc2sc3c(c2c(=O)[nH]1)CCCC3	n	n	n	n	n	n
Cc1ccc(NC(=O)CN2CCOCC2)c(Br)c1	n	n	n	n	n	n
CCN(CC(=O)NCc1cccs1)C(=O)c1cccc(S(=O)(=O)N2CCc3ccccc32)c1	n	n	n	n	n	n
COc1cccc(C(=O)NCCN2CCC(n3c(=O)[nH]c4ccccc43)CC2)c1	x	n	n	x	n	n
CC(C)(CN=C1NS(=O)(=O)c2ccccc21)CNC(=O)c1ccccc1	n	n	n	-94	n	n
CC(C)(C)C1CCC(=NNC(=O)c2ccco2)CC1 (stereo not given)	n	n	n	n	n	n
CC(NC(=O)CCNS(=O)(=O)c1ccccc1)c1ccccc1 (stereo not given)	n	n	n	-156.2	n	n
N#Cc1ccc(NC(=O)CN2CCN(c3ccccn3)CC2)cc1	-76	n	n	n	n	n
O=C(NCCN1CCN(S(=O)(=O)c2ccc([N+](=O)[O-])cc2)CC1)C(=O)Nc1ccccc1	n	n	n	n	n	n
c1ccc(CCN(Cc2ccccc2)C2CCN(C3CCCC3)CC2)cc1	-88	n	n	n	n	n
O=[N+]([O-])c1ccc(N2CCN(c3ccc(F)cc3)CC2)cc1	n	n	n	n	n	n
Cc1nc(N2CCN(c3ccccn3)CC2)c2c(C)c(C(=O)Nc3ccccc3F)sc2n1	n	n	n	n	n	n
O=C(O)c1ccc(S(=O)(=O)/N=C2\C=C(Nc3ccccc3F)C(=O)c3ccccc32)cc1	n	n	n	n	22µM	u
N#Cc1c(-c2ccccc2)nc(SCC(=O)Nc2ccc(OC(F)(F)Cl)cc2)[nH]c1=O	n	n	n	n	u	35µM
COC(=O)c1ccccc1-c1ccc(/C=N/NC(=O)c2cc3ccccc3o2)o1	n	n	n	n	n	n
CN(C)c1ccc(/C=C(\C#N)C(=O)Nc2nc3c(s2)CCN(Cc2ccccc2)C3)cc1	n	n	112µM	n	n	n
CC(C)CCN1CCN(CC(c2ccccc2)c2ccccc2)CC1CCO (stereo not given)	-74	n	n	n	n	n
Cc1ccc(S(=O)(=O)N2[C@@H](c3cccc(Cl)c3)C(C(=O)OC(C)(C)C)=CC[C@H]2c2ccc(C(C)C)cc2)cc1	x	n	n	x	n	n
O=C(Cc1ccccc1)Nc1ccccc1N1CCN(c2ccccc2)CC1	-70.3	n	n	n	n	n
COc1cccc(OC)c1OCCN1CCN(C(c2ccccc2)c2ccccc2)CC1	-103	n	n	u	n	n
OCCNCc1ccc(OCc2ccc(Cl)cc2Cl)cc1	-84	n	n	n	n	n
Cc1ccc(OCCSc2nc(NC(C)C)nc(NC(C)C)n2)cc1	-76	n	n	n	n	n
CCOC(=O)N1CCN(C(=O)c2ccc(N3CC4CC(C3)c3cccc(=O)n3C4)c(NC(=O)c3ccc(F)cc3)c2)CC1 (stereo not given)	n	n	n	-163	n	n
COc1ccccc1N1N=C(C(=O)c2ccccc2)C2C(=O)N(c3ccc(Br)cc3)C(=O)C21 (stereo not given)	n	u	n	n	u	45µM
SMILES	KCNH2 3.1 block	EPAC1 ag	EPAC2 ag	hERG WT inh	EPAC1 antag	EPAC2 antag
COc1cc(SC)ccc1C(=O)Nc1ccc2ncccc2c1	n	n	n	n	n	n
CCN(Cc1ccc(OC)c(F)c1)C(C)C(=O)Nc1ccc(S(=O)(=O)N2CCCC2)cc1 (stereo not given)	n	n	n	n	n	n
O=C(CN(Cc1ccccc1)S(=O)(=O)c1ccccc1)NC1CC1	n	n	n	-159	n	n
COc1cccc(C(=O)NNC(=S)NC2CCCCC2)c1	n	n	n	n	50µM	n
Cc1cc(C)cc(NC(=O)c2cc(S(=O)(=O)N3CCCC3)cn2C)c1	-107	n	n	n	n	n
CCOC(=O)N1CCC(N2Cc3cccc(C(=O)Nc4ccc(F)cc4)c3C2=O)CC1	n	n	n	n	n	n
Cc1cc(NS(=O)(=O)c2ccc(Nc3nc(-c4ccc(C)c(C)c4)cs3)cc2)no1	n	n	n	n	u	n
Cc1cc(C)cc(NC(=O)CN2CCN(CCN=CC3=C(O)CC(C)(C)CC3=O)CC2)c1	-93	n	n	n	n	n
Cc1ccc(NC(=O)CN2CCN(Cc3ccccc3)CC2)c(Br)c1	-87.3	n	n	n	n	n
CC(=O)c1ccc(-c2c(CCO)sc3ccccc23)cc1	x	n	n	x	n	u
COc1ccc(NC(=O)c2ccc(-c3ccccc3)cc2)cc1NS(=O)(=O)c1ccc(F)cc1	-77	n	n	n	n	n
COc1ccc(CNC(=O)C2CCC(=O)N(CCCN3CCCC3=O)C2)c(OC)c1 (stereo not given)	n	n	n	n	n	n
OCCNCc1c(OCc2ccc(Cl)cc2)ccc2ccccc12	-105	n	n	-128	n	n
COc1cccc(-c2cccc3c2NC(=O)C3(C)Cc2cccc(F)c2)c1 (stereo not given)	x	n	n	x	n	n
COc1ccc(-n2c(SCc3ccccn3)nc3c(c2=O)SCC3)cc1OC	n	n	n	n	n	n
COc1ccccc1C(=O)Nc1ccc(C(=O)/C=C/c2cccs2)cc1	-83	n	n	n	n	n
C#CCNC(=O)C[C@@H]1C[C@@]2(C(=O)OC)CC(C)(C)CC=C2N(CCCCCCCC)C1=O	x	n	n	x	n	u
N#Cc1c(-c2ccccc2)nc(SCC(=O)N(c2ccccc2)c2ccccc2)[nH]c1=O	n	n	n	n	n	n
COc1ccc(CNC(=O)COC(=O)c2cccn2C)cc1	n	n	n	n	n	n
O=C(/C=C/c1ccc(OC(F)F)cc1)Nc1cccc(S(=O)(=O)N2CCOCC2)c1	-72	n	n	n	u	n
COc1cccc(Cn2c(C(C)n3c(-c4cnccn4)nc4ccccc43)nc3ccccc32)c1 (stereo not given)	x	n	n	x	n	u
O=C(NC1CCN(Cc2ccc(Cl)cc2Cl)CC1)c1ccccc1	-84	n	n	n	n	n
Cc1nc(CC(=O)N/N=C/c2ccc(OCC(=O)O)cc2)cs1	n	n	n	n	n	n
CCOC(=O)C1(CCOc2ccccc2)CCN(Cc2ccc(O)c(OCC)c2)CC1	-102	n	n	-118	n	n
Cc1ccc(C)c2nc3sc(C(=O)N4CCCc5ccccc54)c(N)c3cc12	n	u	112µM	n	n	n
CC1=NN(c2cccc(C(=O)O)c2)C(=O)/C1=C\C=C/c1ccccc1	n	n	n	n	n	16µM
